Reference: PubChem BioAssay AID1159580 (chemical genetic matrix, 2015)
Among all 5,500 compounds or so, about 2,000 (36%) were called active. About 18% were inconclusive and are not listed. Rule as the data show it: active = normalized growth mostly below about 0.91 (no sharp cut-off); inconclusive = no clear call, values can overlap the other calls; inactive = mostly above about 0.92. Some of the results follow.

Assay: chemical genetic growth profiling, strain panel (AID 1159580);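 also: tested at 20 µM; growth read once vehicle control cultures reached saturation at 30 °C; 1 = growth at the plate median or of vehicle wells; lower values mean less growth of the strain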
Details: S. cerevisiae deletion strains, growth OD

Measured: normalized growth

C#C[C@]1(O)CC[C@H]2[C@@H]3CCC4=Cc5oncc5CC4(C)[C@H]3CCC21C (stereo partly specified)
inactive: locus YAL040C, strain CLN3, stronger effect = lower value 0.943 | locus YCL061C, strain MRC1 (second series), stronger effect = lower value 1 | locus YDR363W, strain ESC2, stronger effect = lower value 1.02 | locus YER002W, strain NOP16, stronger effect = lower value 0.949 | locus YGR078C, strain PAC10, stronger effect = lower value 0.948 | locus YGR229C, strain SMI1, stronger effect = lower value 1.02 | locus YJR075W, strain HOC1, stronger effect = lower value 1 | locus YMR263W, strain SAP30, stronger effect = lower value 1 | locus YMR307W, strain GAS1, stronger effect = lower value 0.988 | locus YNL153C, strain GIM3, stronger effect = lower value 0.917 | locus YNL175C, strain NOP13, stronger effect = lower value 0.917 | locus YNL197C, strain WHI3, stronger effect = lower value 0.921 | locus YNL224C, strain SQS1, stronger effect = lower value 0.934 | locus YOR083W, strain WHI5 (second series), stronger effect = lower value 0.99 | locus YPL055C, strain LGE1, stronger effect = lower value 1.02 | locus YPL241C, strain CIN2, stronger effect = lower value 1
